Data on 10 molecules can be found in PubChem BioAssay (EPA / NIEHS).

The structures appear in SMILES notation. Several values for one entry are separate records, joined by “and”; a condition that tells them apart may be missing. Identical values can stand only once. Results filed as inconclusive are left out. A structure can be active in one record and inactive in another. Activity calls are given as the source filed them. The calls were made as follows: active = hit-call score of the fitted dose curve at least 0.9, where 1 is the maximum; inconclusive = response in the unintended direction; inactive = score below 0.9.

The subject of the experiment is turtle Estrogen Receptor (ERa), gene 101933533. The experiment in a line: ATG_trERa_XSP2: Attagene TRANS-FACTORIAL Multi-Species (XSP2) HepG2 Assay for turtle Estrogen Receptor (ERa) (AID 2283812).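 Also: actives raise reporter signal above DMSO so AC50 reflects agonist activity.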 How it is done: ATG_XSP2_multi-species_TRANS is a cell-based, multiplexed assay created by modifying the existing Attagene TRANS-FACTORIAL system to include a panel of nuclear receptors from some or all the following species: human (Homo sapiens), mouse (Mus musculus), frog (Xenopus laevis), zebrafish (Danio rerio), chicken (Gallus gallus), and turtle (Chrysemys picta). The ECOTOX-FACTORIAL format uses HepG2, a human liver cell line, with measurements taken at 24 hours after chemical dosing in a 24-well plate. Xsp2 included 3 nM 6-alpha-fluorotestosterone and 1.5 nM norgestrel to stimulate the androgen receptor.ATG_trERa_XSP2 is one of 29 assay components measured or calculated from the ATG_XSP2_multi-species_TRANS assay. It is designed to make measurements of mRNA induction, a form of inducible reporter, as detected with fluorescence intensity signals by Reverse transcription polymerase chain reaction (RT-PCR) and Capillary electrophoresis technology.The assay endpoint ATG_trERa_XSP2 was analyzed in the positive analysis fitting direction relative to DMSO as the negative control and baseline of activity. Using a type of inducible reporter, measures of mRNA for gain-of-signal activity can be used to understand the reporter gene at the transcription factor-level as they relate to the gene ER. Furthermore, this assay endpoint can be referred to as a primary readout, because this assay has produced multiple assay endpoints where this one serves a reporter gene function. To generalize the intended target to other relatable targets, this assay endpoint is annotated to the nuclear receptor intended target family, where the subfamily is steroidal.
Human liver HepG2 cells are transiently transfected with multiple reporter transcription units (MRTUs) in 6-well plates using FuGene 6 reagent (Roche; 3 ml FuGene/1 mg DNA). The MRTU constructs are regulated by a cis-regulating element (promoter). […] A major difference between the CIS and TRANS system is that in CIS activities of endogenous TFs are measured, whereas the TRANS assay evaluates changes in activities of exogenous, chimeric NR-Gal4 proteins. […] At the end of 24 hour incubation, total RNA was isolated using TriZol reagent (Invitrogen). The isolated RNA is then reverse-transcribed using oligo(dT) primer and Mo-MLV reverse transcriptase (Invitrogen) with DNAse I (Ambion) treatment for 30 min. The one-tenth of the produced cDNA was amplified by PCR using Taq DNA polymerase (Invitrogen) and two reporter sequence-specific primers. The PCR products were fluorescently labeled by primer extension with 6-arboxyfluorescein (6-FAM) 5'-labeled reporter sequence-specific primer (2 min at 95 C, 20 s at 68 C and 10 min at 72 C) and these products were digested with 5U of HpaI (New England Biolabs) for 2h at 37 C. The fragments were purified using Qiaquick PCR columns (Qiagen), analyzed on an ABI 3130xL genetic analyzer (Applied Biosystems) with peak positions identified by using a set of X-rhodamine (ROX)-labeled MapMarker1000 molecular weight standards (BioVentures). The raw capillary electrophoresis data was processed using Attagraph software (Attagene).
As for `CCN(CC)C(=O)C(C)Oc1cccc2ccccc12` (stereo unspecified), the AC50 is 10.5 µM (active).

As to `COP(=S)(OC)Oc1ccc([N+](=O)[O-])c(C)c1`, the AC50 is 31.9 µM (active). Take `CC1(C)CCC(=Cc2ccc(Cl)cc2)C1(O)Cn1cncn1` (stereo unspecified): the molecule was called inactive. Take `CC1(C)C(C=C(Cl)Cl)C1C(=O)OC(C#N)c1cccc(Oc2ccccc2)c1` (stereo unspecified): the AC50 was 18 µM (active). On to `CSC(=O)c1c(C(F)F)nc(C(F)(F)F)c(C(=O)SC)c1CC(C)C`, for which the call was inactive. For `COP(=S)(OC)SCn1nnc2ccccc2c1=O`, the AC50 is 16.4 µM (active) and the result was inactive. Regarding `Cc1c(COC(=O)[C@@H]2[C@H](/C=C(\Cl)C(F)(F)F)C2(C)C)cccc1-c1ccccc1`, the half-maximal activity concentration (AC50) is 38.7 µM (active). For `CC(C)NC(=O)N1CC(=O)N(c2cc(Cl)cc(Cl)c2)C1=O`, the molecule was called inactive.

Turning to `C=C(C)CN(CC)c1c([N+](=O)[O-])cc(C(F)(F)F)cc1[N+](=O)[O-]`, the AC50 was 4.03 µM (active) and 12.5 µM (active). Same read-out and setting: then `N#Cc1c[nH]cc1-c1cccc2c1OC(F)(F)O2`, with 2.37 µM (active) and 1.02 µM (active).
